Screens (PubChem BioAssay)
TDP1 cell CPT: growth inhibition of DT40 Tdp1-/-;hTDP1 cells with camptothecin (screen for TDP1 inhibitors); hit rate 12% among 420,000; chicken DT40 Tdp1-/-;hTDP1 cells + 20 nM CPT, ATP luminescence, 48 h; Potency, µM (top dose mostly 46.2 µM), without a hit: at the highest dose activity change, negative = growth inhibition, actives largely listed as inhibitors; further: potency means the concentration at half of the fitted maximal effect; nearly all actives have a fitted effect of over 55% in size
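Chicken DT40 Tdp1-/- cells complemented with human TDP1, 400 cells/well, exposed to compounds plus 20 nM camptothecin for at least 48 h at 37 C; viability read as ATP content by CellTiter-Glo luminescence.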
IL-1B inflam inh: blocks inflammasome-driven IL-1 beta release. THP-1 LPS/ATP IL-1B secretion, AlphaLISA, 16 h; hits give low values. activity change, % at 57.5 µM. hit rate 4.7% among 360,000; in the data active means activity change below about -50%; inconclusive means mostly about -30% to -49%
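Secreted IL-1B measured by AlphaLISA bead assay after 16 h compound exposure of THP-1 cells; compounds (final up to 57.5 uM) added 1 h before LPS (250 ng/mL) and ATP (1.25 mM) stimulation; lower signal means less secretion.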
HT1080 IDH1KD tx: HT-1080 IDH1 knockdown cell toxicity (counter line). HT-1080 IDH1 knockdown viability, ATP luminescence, 48 h. Potency, µM (top dose mostly 46.1 µM), without a hit: at the highest dose activity, negative = toxicity, usual class: cytotoxic. hit rate 2% among 360,000. AID 686971;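 further: potency means the concentration at half of the fitted maximal effect; 0% = DMSO wells and -100% = cell-free medium wells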
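In this qHTS, HT-1080 cells depleted of IDH1 are exposed for 48 h at 37 °C to compound titrations. Toxicity is scored from CellTiter-Glo luminescence, with DMSO as full viability and medium alone as none.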
HT1080NT lethal: kills 2HG-producing HT-1080-NT fibrosarcoma cells | Potency, µM (series often up to 46.1 µM), inactives show at the highest dose activity, negative = less viability, usual class: cytotoxic | AID 686970 | HT-1080-NT fibrosarcoma viability, CellTiter-Glo ATP luminescence, 48 h | hit rate 1.6% among 360,000;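 further: NT is the 2HG producing partner of a matched IDH1 knockdown line; potency means the concentration at half of the fitted maximal effect; 0% = DMSO-treated cells and -100% = media-only wells without cells; nearly all actives have a fitted effect of over 55% in size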
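Compounds were tested in concentration-response format on HT-1080-NT cells for 48 hours at 37 degrees C. Cell viability came from CellTiter-Glo luminescence; curves were classified by r2, response magnitude and activity.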
ELG1 repair inh: ELG1-dependent DNA repair inhibition | HEK293T ELG1-luciferase reporter, luminescence, 16 h; DNA damage induced by 5-fluorouridine | Potency, µM (highest dose often 46.1 µM), without a hit: top-dose activity change, negative = inhibition, usual class: inhibitors | hit rate 2.3% among 330,000; further: potency means the concentration at half of the fitted maximal effect; nearly all actives have a fitted effect of over 55% in size
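Step one: seed 2,000 cells per well. Step two: pin-transfer compound or DMSO alongside 5-fluorouridine. Step three: incubate 16 hr, 37 °C, 5% CO2. Step four: add ONE-Glo, wait 30 min, read luminescence.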
TDP1 cell noCPT: qHTS for Inhibitors of human tyrosyl-DNA phosphodiesterase 1 (TDP1): qHTS in cells in absence of CPT; DT40 Tdp1-/- hTDP1 cells, no CPT, ATP luminescence, 48 h; Potency, µM (highest dose often 46.2 µM), for the others: at the highest dose activity change, negative = growth inhibition, hits mostly inhibitors; hit rate 15% among 420,000; AID 686978, 2013; further: potency means the concentration at half of the fitted maximal effect; nearly all actives have a fitted effect of over 55% in size
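Readout: luminescence from CellTiter-Glo after 30 min in the dark at RT. Cells: DT40 Tdp1-/- with stable hTDP1, 400/well. Exposure: compounds alone, ≥48 hr, 37 °C.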
* = called active by the depositor; ? = inconclusive; / = no result given; [ ] = remark or other dose. Shown are actives, neighbours in structure and some others; about 19% of the full set was active somewhere. Unless noted, the call rests on the fitted dose curve; in most records, active means well fitted curve in the direction sought with a large enough effect; inconclusive means small, poorly fitted or top-dose-only effect, or another doubt; inactive means no such curve, though single readings can be large; an effect the other way counts as inactive or inconclusive. Unless noted, on the % scale 0 is the no-effect control and ±100 the full control effect.

SMILES	TDP1 cell CPT	IL-1B inflam inh	HT1080 IDH1KD tx	HT1080NT lethal	ELG1 repair inh	TDP1 cell noCPT
Cc1noc(C)c1CSCC(=O)N(C)CC(=O)Nc1ccc(Cl)cc1	?	44.5	-0.1%	-2.6%	?	?
COc1ccc(Nc2c(CCc3ccccc3)nc3nc(C)cc(C)n23)cc1	18.4µM*	-8.2	?	?	/	13µM*
COc1ccc2ccc(O)c(CN(C)CC(=O)Nc3ccccc3C(F)(F)F)c2c1	20.6µM*	-23.2	-29.9%	?	1.1%	?
Cc1ccnc(NC(=O)C2CCN(S(=O)(=O)c3ccc(C)c(C)c3)CC2)c1	-3.6%	-83.6*	-12.4%	-21.0%	-8.3%	-20.2%
O=C(CCCc1ccccc1)Nc1ccccc1[N+](=O)[O-]	10.3µM*	4.0	-10.8%	1.0%	?	20.6µM*
Cc1cccc(S(=O)(=O)N2C[C@@H](O)COC[C@@H]3O[C@H](CC(=O)NCCCN4CCOCC4)CC[C@H]32)c1	4.2%	13.6	28.5%	16.4%	/	2.3%
O=C(CCNC(=O)C1CCN(S(=O)(=O)c2ccccc2)CC1)NCc1ccc(Cl)cc1	-26.8%	8.0	-1.3%	3.7%	-19.5%	?
Fc1ccc(-c2cc3nc(-c4ccccc4)cc(N4CCN(CCN5CCOCC5)CC4)n3n2)cc1	11.6µM*	-74.3*	10.8%	1.4%	?	7.31µM*
Cc1cccc(C)c1NC(=O)C(C)Sc1nnc(C)n1CC1CCCO1 (stereo not given)	-21.2%	9.2	5.6%	10.9%	0.7%	-6.4%
N#Cc1c(C(F)(F)F)cc(-c2cccs2)nc1SCc1cccnc1	?	-2.0	-14.2%	-3.7%	?	?
CN(Cc1cccc(F)c1)C(=O)c1ccc(S(=O)(=O)N2CCCCCC2)cc1	?	-66.1*	-5.2%	-0.7%	20.6µM*	?
O=c1[nH]c2ccc(NCc3ccc(-c4cccc(Cl)c4)o3)cc2[nH]1	29.1µM*	/	/	/	/	18.4µM*
COc1ccc(N(CC(=O)NC2CCCCCC2)S(=O)(=O)c2ccccc2)cc1Cl	?	4.5	-8.1%	-1.8%	-14.0%	?
COc1ccc(CCC(=O)N2CCCC(Nc3ccccc3)C2)cc1OC (stereo not given)	-25.1%	16.4	7.7%	12.5%	-1.8%	-14.6%
O=C(Nc1ccccc1)N1CCc2ccccc21	?	-6.5	-11.3%	-19.6%	?	?
Cc1ccccc1NC(=O)CSCn1nnc2c(=O)[nH]c(Cc3ccc(F)cc3)nc21	-29.5%	/	/	/	/	-22.5%
COc1cccc(N2CCN(CC(=O)c3c[nH]c4ccc(OC)cc34)CC2C)c1 (stereo not given)	20.6µM*	-1.9	?	?	?	20.6µM*
CCN(CC)S(=O)(=O)c1ccc(NC(=O)CCc2c(C)nc3cc(-c4ccc(Cl)cc4)nn3c2C)cc1	4.61µM*	/	/	/	/	3.66µM*
O=C(c1cc(C2CC2)nn1-c1ccccc1)N1CCN(S(=O)(=O)c2ccccc2)CC1	?	-14.2	-10.7%	-1.6%	-17.6%	16.4µM*
O=C(Cn1cnc2c(NCc3ccccc3)ncnc21)NCc1nc2ccccc2[nH]1	-1.1%	16.1	7.7%	-0.1%	4.0%	17.2%
CCc1nnc(NC(=O)c2ccc(Cl)c(S(=O)(=O)N3CCc4ccccc43)c2)s1	-11.2%	6.6	-1.5%[9.24 µM]	-14.5%	23.1µM*	-24.2%
COC(=O)[C@]12CCCCC=C1N(Cc1ccc(Cl)cc1Cl)C(=O)[C@H](CC(=O)NCc1ccc(OC)c(OC)c1)C2	?	-12.7	13µM*	?	/	?
CC(=O)OCC(=O)Nc1cc(C#N)cc(NC(=O)COC(C)=O)c1Cl	-2.8%	/	/	/	/	-3.3%
